High-throughput results (PubChem)
MBNL1 CUG block: qHTS Assay for Inhibitors of MBNL1-poly(CUG) RNA binding; Muscleblind-like protein 1 (Homo sapiens), Q9NR56; TR-FRET MBNL1-His/biotin-(CUG)12 binding, 665/545 ratio; Potency, µM (doses to about 57.5 µM), without a hit: at the highest dose activity change, negative = inhibition, most hits filed as inhibitors; 280,000 compounds, 0.036% hits; AID 2675, 2010; active = well fitted inhibition curve with a large enough effect in the signal ratio, with a control signal flat, not every such curve was filed as active; inconclusive = small, poorly fitted or top-dose-only effect, or effect the other way, or a change in a side signal; inactive = no such curve, though single readings can be large or run the other way; the % refers to the signal ratio; also: potency is read from the fitted curve at half-maximal effect; % is scaled to controls: 0 for no effect and ±100 for the full control effect
Target sequence (Q9NR56 whole entry, looked up): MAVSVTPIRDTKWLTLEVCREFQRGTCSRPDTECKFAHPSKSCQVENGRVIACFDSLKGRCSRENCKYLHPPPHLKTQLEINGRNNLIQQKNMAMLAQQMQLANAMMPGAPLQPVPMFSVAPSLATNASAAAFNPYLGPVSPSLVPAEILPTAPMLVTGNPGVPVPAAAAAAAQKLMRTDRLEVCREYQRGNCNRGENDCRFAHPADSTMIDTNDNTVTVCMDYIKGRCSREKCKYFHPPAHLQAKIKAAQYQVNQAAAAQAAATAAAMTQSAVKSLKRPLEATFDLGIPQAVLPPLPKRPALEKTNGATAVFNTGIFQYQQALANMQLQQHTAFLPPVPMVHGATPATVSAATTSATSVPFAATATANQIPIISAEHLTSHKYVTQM
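Ratiometric TR-FRET (665 over 545 nm, excitation 340 nm) tracks disruption of MBNL1-His/biotin-(CUG)12 complex after 60 min at room temperature, with compounds at 92 nM to 58 uM final.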
uPA surface inh: qHTS for Inhibitors of Cell Surface uPA Generation. cell surface uPA generation assay, qHTS. Potency, µM (doses to about 38.3 µM), for the others: at the highest dose activity change, negative = inhibition, hits mostly inhibitors. 330,000 compounds, 0.31% hits; active = well fitted inhibition curve with a large enough effect; inconclusive = small, poorly fitted or top-dose-only effect; inactive = no such curve, though single readings can be large or run the other way; tested in mouse RAW 264.7 cells; also: potency is read from the fitted curve at half-maximal effect; % is scaled to controls: 0 for no effect and ±100 for the full control effect; nearly all actives have a fitted effect of over 55% in size
Mm-Cpn inhibitor: Inhibitors of TCP-1 ring complex (TRiC) of Methanococcus maripaludis (MmCpn): qHTS. purified Mm-Cpn ATPase, ADP Transcreener TR-FRET. Potency, µM (highest dose often 76.9 µM), without a hit: at the top dose activity, negative = inhibition, actives largely listed as inhibitors. 330,000 compounds, 0.031% hits. AID 504842, 2011; also: potency is read from the fitted curve at half-maximal effect; % is scaled to controls: 0 for no effect and ±100 for the full control effect; nearly all actives have a fitted effect of over 80% in size
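ATPase read-out: TR-FRET ADP immunoassay (anti-ADP Eu cryptate vs ADP-d2), ex 320 nm, em 590/665 nm; signal drops as ADP forms. Enzyme 25 nM, ATP 10 uM, 30 min at 37°C after 10 min compound preincubation.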
CCT chaperon mod: High-Throughput Screening for Modulators of Cytosolic Chaperonin Activity; 360,000 compounds, 0.3% hits; purified chaperonin ATPase assay, HTRF ADP detection, 30 min; activity change, % (concentration not given with the values), hits read low; in the data active = activity change below about -30%; also: % is scaled to controls: 0 for no effect and ±100 for the full control effect
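We incubate TRiC, 40 or 20 nM final, with library compounds at 76 uM and 10 uM ATP for 30 min at 37 °C. ADP formed is detected with Transcreener HTRF reagents after 30 min at room temperature.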
Epigenetic reg: Quantitative High-Throughput Screen for Regulators of Epigenetic Control; 280,000 compounds, 0.2% hits; murine LDR cells, GFP reporter derepression, 30 h; Potency, µM (series often up to 53.9 µM), for the others: at the highest dose GFP activation, usual class: activators; AID 1865, 2009; also: potency is read from the fitted curve at half-maximal effect; % of control where 0% means no effect; nearly all actives have a fitted effect of over 60% in size
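GFP-positive cell count by laser-scanning cytometry (objects 20–120 um) after 30 h, 37 C compound exposure of murine LDR cells; reporter is CMV-GFP integrated at a silenced locus, inducible by HDAC or DNMT inhibitors.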
pAkt inh: HTS Assay for Inhibitors of Akt Phophorylation: Primary Screen | 360,000 compounds, 0.32% hits | activity change, % for hits at 50 µM | Neuro2A IGF-stimulated pAkt S473 HTRF, 20 min; stronger effect = lower value; in the data active = activity change below about -80%; inconclusive = mostly about -51% to -80%; also: % is scaled to controls: 0 for no effect and ±100 for the full control effect
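Neuro2A cells (4,500/well, DMEM with 0.5% FBS) were treated with compound at a single 50 µM final concentration, stimulated with 6 nM IGF for 20 min at 37 °C, and lysed. Phospho-Akt Ser473 was read by HTRF as 665/615 ratio ×10^4.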
Active calls of the source: *; i = inactive; ? = inconclusive; / = no result given; [ ] = remark or other dose. The list is not random: actives were taken first. Their share in the collection is about 0.97%. Unless noted, calls follow the shape of the dose curve; as a rule, active = well fitted curve in the direction sought with a large enough effect; inconclusive = small, poorly fitted or top-dose-only effect, or another doubt; inactive = no such curve, though single readings can be large; an effect the other way counts as inactive or inconclusive.

SMILES	MBNL1 CUG block	uPA surface inh	Mm-Cpn inhibitor	CCT chaperon mod	Epigenetic reg	pAkt inh
Cc1nc(-c2ccccc2)sc1C(=O)NN	14%	10µM*	-1%	-2	0%	i
CCC(=O)NC(c1cccs1)c1cc(Cl)c2cccnc2c1O (stereo not given)	-16%	7.1µM*	2%	-2	-1%	i
CCCCOc1ccc(-n2nc(C)cc2C)nn1	-2%	3%	-2%	-5	-2%	-101%*
COc1ccccc1S(=O)(=O)Cc1ccc(C(=O)N2CCN(c3ccccc3)CC2)o1	-3%	-6%	-2%	-1	3%	-124%*
CCc1ccc(CNC(=O)c2ccc(Cn3c(=O)c4cccn4c4cccnc43)cc2)cc1	/	/	/	/	4%	/
NC1=NC(=Nc2cccc(S(N)(=O)=O)c2)c2ccccc21	/	-8%	-11%	1	0%	i
COc1ccc(-c2c(C)nc3c(-c4ccccn4)cnn3c2N)cc1	-1%	-14%	0%	-3	/	i
CCNC(=S)Nc1ccc(OCc2nc3ccccc3s2)cc1	4%	2%	1%	1	/	i
Cc1ccc(NC(=O)CSc2nc3c(cc2C#N)C(=O)CCC3)cc1S(=O)(=O)N(C)C	?	-8%	-10%	-4	12%	i
Cc1ccc2cc(CN(C(=O)c3ccco3)c3ccccc3)c(=O)[nH]c2c1	29%	1%	-2%	0	0%	i
COC(=O)[C@]12CCCCC=C1N(CCC1=CCCCC1)C(=O)[C@H](CC(=O)N1CCN(C(=O)c3ccco3)CC1)C2	/	/	/	0	/	i
CCOc1ccc(CCNC(=O)c2sc3ncccc3c2-n2cccc2)cc1OCC	/	/	/	/	0%	/
Cc1ccc(NC(=O)C(=O)NCC(c2cccnc2)N2CCN(C)CC2)cc1 (stereo not given)	/	/	/	/	0%	/
CCN(CC)C(=S)SSC(=S)N(CC)CC	81%	?	1%	-1	0.25µM*	i
CCC(=O)N1CCc2cc(S(=O)(=O)CCC(=O)NCc3ccccc3OC)ccc21	-2%	-6%	?	-57*	2%	/
CCCN(CCC)C(=O)c1ccc2c(c1)OCO2	3%	2%	2%	-2	-1%	i
COc1cc(C(C#N)N2N=C(c3ccccc3)CC2c2ccccc2)ccc1O (stereo not given)	-2%	-4%	-1%	-2	-1%	-113%*
CCOC(=O)CCCCC(=O)c1[nH]c(=O)[nH]c1CSc1nc2ccccc2[nH]1	?	-1%	3%	-5	1%	i
Cc1ccc(NC(=O)CCN2C(=O)C3CCCCC3C2=O)cc1[N+](=O)[O-] (stereo not given)	/	-3%	-3%	-53*	/	i
COc1ccc2c(c1)c1c(c(=O)n(-c3cccc(Cl)c3)c(=O)n1CC(=O)NCC1CCCO1)n2C (stereo not given)	/	/	/	/	1%	/
Cc1nc(NC(=O)CSc2nnc(C3CC3)n2C)sc1C	0%	5%	1%	1	/	i
CC(C)(C)c1cc(C(=O)N2CCc3ccccc3C2)ccn1	-6%	7.9µM*	1%	-2	/	i
CCc1ccc(Oc2nc3c(C)cccn3c(=O)c2/C=C(\C#N)c2nc3ccccc3[nH]2)cc1	/	/	/	/	11µM*	/
CCOc1ccc(N(CC(=O)Nc2ccc(C)c(C)c2)S(=O)(=O)c2c(C)noc2C)cc1	-2%	13µM*	-1%	-1	3%	i
O=C(Nc1ccc(-c2noc(CCc3ccccc3)n2)cc1)c1ccco1	3%	-4%	-3%	-56*	-8%	i
SMILES	MBNL1 CUG block	uPA surface inh	Mm-Cpn inhibitor	CCT chaperon mod	Epigenetic reg	pAkt inh
O=C(C1CCCN(Cc2ccc3c(c2)OCO3)C1)N1CCCC1 (stereo not given)	-5%	-2%	0%	-34*	1%	i
C=CCCc1ccc(C#N)c(SCc2c(C(=O)OCC)c3cc(OC(C)=O)c(Br)cc3n2C)n1	-5%	?	-2%	2	13µM*	i
CCCn1c(=O)c2sccc2n2c(CCCC(=O)N3CCN(c4ccccc4)CC3)nnc12	/	/	/	/	5%	/
CCc1nc2ccccc2c(C(=O)OCc2nc3ccccc3c(=O)[nH]2)c1C	/	-9%	-8%	-1	/	i
Cc1ccc(NC(=O)CCN2C(=O)C3C4CCC(C4)C3C2=O)cc1[N+](=O)[O-] (stereo not given)	?	-1%	1%	-4	/	i
CCN(CCNC(=O)CN1CCN(Cc2ccc(Cl)cc2)C1=O)c1ccccc1	-1%	-3%	-1%	-5	-1%	i
COc1ccc(-n2c(C)cc(/C=C3\SC(=S)NC3=O)c2C)cc1	-4%	4%	0%	1	25µM*	i
Cc1ccc(-c2cc(=O)c3cc(F)ccc3[nH]2)cc1	-7%	?	0%	0	0%	i
CN(C)S(=O)(=O)c1ccc(Cl)c(NC(=O)CSc2nc3c(cc2C#N)C(=O)CCC3)c1	1%	12%	1%	-2	25µM*	i
O=C1/C(=C/c2cccnc2)SC(=S)N1Cc1ccco1	/	-9%	/	-4	/	i
C[C@]12c3[nH]c4ccccc4c3CCN1C(=O)C(CC(=O)NCc1ccco1)C[C@@H]2C(=O)N1CCCCC1 (stereo not given in full)	/	6.3µM*	4%	-3	/	i
O=C(NC1CCCC1)C(c1ccncc1)N(C(=O)c1ccco1)c1ccc(F)c(Cl)c1 (stereo not given)	2%	3%	2%	-36*	/	i
Cc1cccc(NC(=O)c2ccc3nccnc3c2)n1	?	-1%	2%	-50*	/	i
CCOC(=O)c1sc(NC(=O)CC(C)c2ccccc2)nc1C (stereo not given)	18%	-13%	-1%	-15	/	i
Cc1c(C(=O)Nc2ccc(S(=O)(=O)Nc3ncccn3)cc2)oc2ccc(Cl)cc12	-3%	15%	1%	-34*	/	i
CCOc1ccc(NC(=O)Cn2nnc(-c3ccccc3NC(=O)C3CC3)n2)cc1	7%	3%	-1%	2	6%	-126%*
C/C(=N\O)c1ccc2c3c([nH]c2c1)CCCC3	6%	2%	-2%	-2	0%	-90%*
COc1ccc(CN(C(=O)c2snc(C(N)=O)c2N)C(C(=O)NC2CCCC2)c2cc(OC)ccc2OC)cc1 (stereo not given)	12%	/	1%	-1	/	i
COc1ccc(N(CC(=O)NC(C)c2ccccc2)S(=O)(=O)c2c(C)nn(C)c2C)cc1 (stereo not given)	/	/	/	/	-1%	/
CCOc1ccc(Br)cc1C1=CC(=O)C[C@H](c2ccc(OC)cc2)C1	/	2.8µM*	-7%	-1	/	i
CS(=O)(=O)N(CC(=O)N1CCN(c2ccccc2)CC1)c1ccccc1Cl	/	2%	/	1	/	i
O=C(c1c[nH]c2ccccc12)C(Cl)c1ccccc1 (stereo not given)	4%	6.3µM*	4%	-1	/	i
